Sm TGR block: inhibitors of Schistosoma mansoni thioredoxin glutathione reductase; Q962Y6; 360,000 tested, 3% active; Potency, µM (series often up to 114 µM), inactives show at the top dose activity change, negative = inhibition, actives largely listed as inhibitors; purified TGR, DTNB reduction, TNB absorbance 405 nm; AID 485364; also: % is scaled to controls: 0 for no effect and ±100 for the full control effect; nearly all actives have a fitted effect of over 60% in size
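TGR 20 nM + NADPH 100 uM (dispensed conc.), cpd preinc 15 min RT; start with NADPH (500 uM addition) then DTNB (15 mM addition). Kinetic TNB absorbance, 405 nm filter. Four-parameter Hill fit across titration.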
LmPK inh: inhibitors of Leishmania mexicana pyruvate kinase; 290,000 tested, 0.37% active; Potency, µM (highest dose often 57.5 µM), inactives show at the highest dose activity change, negative = inhibition, most hits filed as inhibitors; Q27686; purified LmPK, Kinase-Glo ATP luminescence, 1 h; also: % is scaled to controls: 0 for no effect and ±100 for the full control effect
Target sequence (Q27686 whole entry, looked up): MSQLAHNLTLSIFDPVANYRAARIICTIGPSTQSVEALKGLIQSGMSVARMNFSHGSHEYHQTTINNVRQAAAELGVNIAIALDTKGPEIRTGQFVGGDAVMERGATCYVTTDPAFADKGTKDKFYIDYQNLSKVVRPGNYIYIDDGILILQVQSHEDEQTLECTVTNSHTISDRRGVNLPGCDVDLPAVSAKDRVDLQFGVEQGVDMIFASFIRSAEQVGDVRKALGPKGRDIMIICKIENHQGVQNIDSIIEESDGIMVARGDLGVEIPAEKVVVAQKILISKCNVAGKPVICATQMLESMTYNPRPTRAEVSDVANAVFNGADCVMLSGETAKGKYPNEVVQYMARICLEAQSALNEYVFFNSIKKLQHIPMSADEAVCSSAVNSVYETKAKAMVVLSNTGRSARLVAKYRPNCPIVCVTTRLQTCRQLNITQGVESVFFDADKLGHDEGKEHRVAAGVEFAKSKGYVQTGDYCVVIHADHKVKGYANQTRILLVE
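Pyruvate kinase activity monitored as ATP production (luciferase luminescence). Conditions: 0.1 nM enzyme, 0.5 mM PEP, 0.1 mM ADP, 1 h, RT; normalized against uninhibited and no-enzyme wells.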
NS1 function inh: influenza NS1 inhibition | 270,000 tested, 0.4% active | Potency, µM (doses to about 46.1 µM), for the others: at the highest dose activity, positive = more growth; calls by dose curve; also: actives are rising curves; nearly all actives have a fitted effect of over 50% in size
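Read-out: OD600 growth recovery of NS1-expressing budding yeast. Cells grown overnight at 30C in -URA glucose medium, washed, resuspended and diluted 1:100 in 2% galactose assay medium, pH 6.0. Same strain lacking NS1 served as positive control.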
TbPYK inhibitor: T. brucei pyruvate kinase inhibition; 410,000 tested, 0.12% active; Q57TT1; Potency, µM (doses to about 76.8 µM), inactives show top-dose activity, negative = inhibition, actives largely listed as inhibitors; TbPYK enzyme, Kinase-Glo Plus ATP luminescence, 45 min; also: % is scaled to controls: 0 for no effect and ±100 for the full control effect; nearly all actives have a fitted effect of over 50% in size
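Screened from lowest to highest concentration, compounds were pinned into TbPYK/substrate mixtures, and ADP (130 uM final) was added. Plates sat at room temperature for 45 min prior to Kinase-Glo Plus detection by luminescence.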
FBPA Giardia inh: inhibitors of Giardia lamblia fructose-1,6-bisphosphate aldolase. A8B2U2. Potency, µM (titrated, usually from 59.6 µM), for the others: at the top dose activity, negative = inhibition, usual class: inhibitors. 290,000 tested, 0.71% active. purified Giardia FBPA; also: % is scaled to controls: 0 for no effect and ±100 for the full control effect; nearly all actives have a fitted effect of over 55% in size
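Giardia FBPA (40 nM reagent) was preincubated 10 min at RT with compound (up to 57.5 uM final), then substrate plus GAPDH/TPI/NAD/arsenate coupling system with diaphorase/resazurin was added; resorufin fluorescence (525/598 nm) was read after 20 min.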
RE007 growth inh: less growth of the S. pombe RE007 Vpr strain | Potency, µM (doses to about 92.2 µM), inactives show top-dose activity change, negative = less growth, actives largely listed as inhibitors | S. pombe RE007 Vpr strain, BacTiter-Glo ATP luminescence, 24 h | 360,000 tested, 0.21% active; active = well fitted falling curve with a large enough effect; inconclusive = small, poorly fitted or top-dose-only effect; inactive = no such curve, though single readings can be large or run the other way; also: % is scaled to controls: 0 for no effect and ±100 for the full control effect; nearly all actives have a fitted effect of over 50% in size
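Fission yeast RE007 carrying one integrated HIV-1 vpr copy, seeded at OD 0.01 in PMG+AL medium with 23 nL pinned compound. Grown 24 h at 30 degrees; viability read by BacTiter-Glo luminescence after 5 min.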
* marks the source's active call; other numbers are inactive results; ? = inconclusive; nt = not tested or not shown; [ ] = another dose, or the depositor's remark. This is a sample that favours compounds with a hit; in the whole collection about 3.5% have one here. Unless noted, calls follow the shape of the dose curve; as a rule, active = well fitted curve in the direction sought with a large enough effect; inconclusive = small, poorly fitted or top-dose-only effect, or another doubt; inactive = no such curve, though single readings can be large; an effect the other way counts as inactive or inconclusive. Potency is read from the fitted curve at half-maximal effect.

SMILES	Sm TGR block	LmPK inh	NS1 function inh	TbPYK inhibitor	FBPA Giardia inh	RE007 growth inh
COc1cccc(-c2nc(CS(=O)(=O)CC(=O)NCCC(C)C)c(C)o2)c1	45µM*	5%	-12%	2%	-2%	-8%
CCN1C=CC(=C2C(=O)c3ccccc3C2=O)C=C1	-8%	13µM*	2%	?	-14%	?
COc1ccc(C(c2c(O)cc(C)n(Cc3ccco3)c2=O)N2CCCCC2)cc1OC (stereo not given)	7.9µM*	nt	nt	-8%	nt	nt
COc1cc(OC)c(OC)cc1CN1CCc2nc(N3CCN(C)CC3)ncc2C1	40µM*	nt	nt	-5%	nt	nt
O=C(O)CCc1ccc(-c2cccs2)n1-c1ccc(C(=O)O)cc1	7.9µM*	0%	16%	-20%	3%	4%
CCCCNC(=O)c1ccc2nc(-c3ccco3)c(-c3ccco3)nc2c1	7.9µM*	3%	?	?	?	-6%
Cc1ccc(-c2cc(C(=O)Nc3ccccc3C)c3ccccc3n2)o1	10µM*	-9%	-22%	-19%	-25%	-17%
COC(=O)CCCC1=CC2=CC(=O)C(C)(OC(=O)c3cccs3)C(=O)C2=CN1CCc1c[nH]c2ccccc12 (stereo not given)	?	-6%[11.5 µM]	14%	2%	0.45µM*	-4%
Cc1nc(-c2cccc(S(=O)(=O)N3CCC(C(=O)NCc4ccccc4)CC3)c2)no1	0%	nt	nt	-2%	nt	nt
CCCn1c2ccccc2c2cnn(CC(=O)Nc3ccccc3OC)c(=O)c21	0%	nt	nt	4%	nt	nt
CSc1nc(C)cc(C)c1C(N)=O	-13%	1%	2%	2%	1%	-1%
Cc1noc(C)c1S(=O)(=O)NCC(=O)O	5%	2%	?	3%	-4%	6%
COc1ccc(C(=O)NCc2nnnn2-c2ccc(C)c(C)c2)cc1	9%	nt	nt	2%	nt	nt
O=C(CC(C(=O)O)P(=O)(c1ccccc1)c1ccccc1)c1ccc(Br)cc1 (stereo not given)	28µM*	2%	4%	1%	8%	1%
CCCCCCCCCc1nc2sc3c(c2c(=O)n1NC(=O)c1ccc([N+](=O)[O-])cc1)CC(C)(C)OC3	4%	2%	19%	-18%	11%	-7%
CCOc1ccc(OCC)c(NC(=O)c2cc(CN3CCOCC3)on2)c1	5%	nt	nt	3%	nt	nt
Cc1ccc(C)c(Nc2nc3c(S(=O)(=O)c4ccc(C(C)C)cc4)nnn3c3ccsc23)c1	-19%	nt	nt	6%	nt	nt
CC1CCc2onc(C(=O)N3CCN(c4cccc(C(F)(F)F)c4)CC3)c2C1 (stereo not given)	1%	nt	nt	7%	nt	nt
O=C1Nc2cc(C(=O)N3CCC4(CC3)OCCO4)ccc2NC1CSCc1cccc(F)c1 (stereo not given)	50µM*	22%	26%	nt	nt	nt
Cc1ccc2c(c1)c1nnc(SCC(=O)N3CCCc4ccccc43)nc1n2CC(=O)O	-2%	4.5µM*	-5%	2%	-4%	6%
Cc1ccc(NC(=O)CSCC(=O)Nc2ncc3c(n2)CC(c2ccco2)CC3=O)cc1 (stereo not given)	50µM*	-1%	1%	-24%	-12%	14%
O=C(NC1CCCC1)C(c1cccs1)N(Cc1ccco1)C(=O)c1csnn1 (stereo not given)	35µM*	1%	-7%	-4%	0%	-3%
O=C(OCc1cc(=O)n2c(n1)sc1ccccc12)c1ccc(O)cc1	-2%	3%	0%	-2%	7%	11%
Cc1cc(O)c(C=O)c2c1C(=O)Oc1c(CO)c(O)c3c(c1O2)C(O)OC3=O (stereo not given)	14µM*	-7%	13%	2%	?	4%
Cc1nc(S(=O)(=O)c2ccc(Cl)cc2)c(NCc2ccccc2)o1	40µM*	9%	3%	10%	-6%	15%
SMILES	Sm TGR block	LmPK inh	NS1 function inh	TbPYK inhibitor	FBPA Giardia inh	RE007 growth inh
CCc1nc(SCC(=O)c2ccccc2)c2ccccc2n1	45µM*	3%	1%	-6%	-20%	-13%
Cc1cc(F)ccc1N1CCC(N2CCN(C(C)C)C(CCO)C2)CC1 (stereo not given)	40µM*	6%	-9%	7%	0%	-17%
CC1=CCC2COC(c3ccc[n+](Cc4ccccc4)c3)C1C2 (stereo not given)	35µM*	-4%	1%	2%	?	-15%
S=c1[nH]nc(-c2cccnc2)n1-c1ccc2c(c1)OCCO2	19%	-29%	10%	?	-28%	-15%
N/C(=N\OC(=O)c1ccccc1Cl)c1ccc(Cl)cc1	6%	-16%	-19%	6%	-16%	?
O=C(NN=Cc1ccccc1O)C(O)(c1ccccc1)c1ccccc1	nt	nt	nt	-5%	nt	0%
O=C(C1COc2ccccc2O1)N(Cc1cccnc1)c1nc2ccc(F)cc2s1 (stereo not given)	8%	nt	nt	-3%	nt	nt
C=CCn1c(SCC(=O)NCC2CCCO2)nc2scc(-c3ccc(OC)cc3)c2c1=O (stereo not given)	2%	7%	2%	7%	-5%	6%
CCOC(=O)c1[nH]c(=S)n(Cc2ccccc2)c1C(=O)OCC	nt	nt	nt	?	nt	3%
Cc1ccc(SCc2[nH]nc3c2C(c2ccc(C)o2)C(C#N)=C(N)O3)cc1 (stereo not given)	25µM*	7%	-63%	1%	?	0%
CC(C)(C)c1ccc(C(=O)O/N=C(\N)c2ccccn2)cc1	-5%	-16%	-51%	-8%	4%	-2%
COc1cccc(CCNC(=O)CC2C(=O)NCCN2Cc2ccc(C)o2)c1 (stereo not given)	50µM*	14%	-9%	7%	nt	6%
CC(C)CN(CC(C)C)C(=O)C1CCCN(S(=O)(=O)c2ccc3c(c2)oc(=O)n3C)C1 (stereo not given)	3%	nt	nt	2%	nt	nt
CN1CCN(C(CNC(=O)c2c(F)cccc2F)c2ccc3c(c2)OCO3)CC1 (stereo not given)	1%	nt	nt	-2%	nt	nt
COc1ccc2oc(=O)c(C(=O)Nc3cccc(C(C)=O)c3)cc2c1	-8%	11%	17%	1%	6%	2%
CCOC(=O)c1c(Nc2ccc(O)cc2)nnc(-c2ccccc2)c1-c1ccccc1	45µM*	nt	nt	4%	nt	nt
CCOC(=O)C1(CCOc2ccccc2)CCN(Cc2cc(OC)c(O)c(OC)c2)CC1	40µM*	0%	9%	-2%	?	1%
COc1ccc2[nH]c3c(c2c1)CCC/C3=N\N	45µM*	2%	7%	-9%	-15%	11%
COC(=O)C1=C(O)/C(=C\c2ccc(CNS(=O)(=O)c3ccc(Cl)cc3)o2)N=C1C	28µM*	2%	?	-22%	?	-4%
Cc1ccc(-c2csc3ncn(CC(=O)N4CCOCC4)c(=O)c23)cc1	4%	-3%	-8%	1%	4%	-5%
COc1cccc(C2C(C#N)=C(N)Oc3cc(C)n(Cc4ccccn4)c(=O)c32)c1OC (stereo not given)	-16%	2%	?	-7%	-11%	20%
CC[C@H](C)[C@H](NC(=O)[C@H](Cc1ccc(O)cc1)NC(=O)[C@@H]1CCCN1C(=O)[C@H](CCCN=C(N)N)NC(=O)[C@H](CCCN=C(N)N)NC(=O)[C@@H]1CCCN1C(=O)[C@H](CCCCN)NC(=O)[C@H](CC(N)=O)NC(=O)[C@H](CCC(N)=O)NC(=O)[C@H](Cc1ccc(O)cc1)NC(=O)[C@H](CC(C)C)NC(=O)[C@@H]1CCC(=O)N1)C(=O)N[C@@H](CC(C)C)C(=O)O	nt	nt	nt	nt	0%	nt
CCN(CC)S(=O)(=O)c1ccc(OC)c(NC(=O)c2sc3ccccc3c2Cl)c1	7%	nt	nt	1%	nt	nt
Cc1cc(=O)oc2c(CN3CCN(C)CC3)c(O)c(Cl)cc12	50µM*	-7%	27%	1%	-19%	1%
CN1CCN(Cc2c(O)ccc3cc(-c4ccc(Cl)cc4)c(=O)oc23)CC1	-1%	nt	nt	5%	nt	nt

Screening data: PubChem, National Center for Advancing Translational Sciences (NCATS)
